ROMK primary – modulators of human ROMK potassium channel. P48048. Tet-inducible ROMK, thallium flux fluorescence; actives lie on both sides. B-score at 10 µM. actives 2% (n = 130,000);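 active = signal ratio slope over the read window, or its plate-corrected B-score, at least 3 SD from the plate mean, either direction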;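 also: B-score of the F/F0 ratio slope over 7 to 12 s after thallium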
Target sequence (P48048 whole entry, looked up): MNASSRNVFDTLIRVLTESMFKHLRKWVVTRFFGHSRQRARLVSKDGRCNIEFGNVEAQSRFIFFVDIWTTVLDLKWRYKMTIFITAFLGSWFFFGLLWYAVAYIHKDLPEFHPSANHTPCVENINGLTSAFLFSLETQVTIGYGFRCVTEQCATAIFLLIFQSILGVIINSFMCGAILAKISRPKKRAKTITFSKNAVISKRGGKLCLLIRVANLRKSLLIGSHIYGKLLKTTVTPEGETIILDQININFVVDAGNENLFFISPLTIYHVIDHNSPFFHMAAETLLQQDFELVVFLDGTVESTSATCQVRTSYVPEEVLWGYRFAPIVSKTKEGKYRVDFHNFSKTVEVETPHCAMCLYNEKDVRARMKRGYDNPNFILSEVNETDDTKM
Cl transport mod – modulators of human KCC2 chloride dependent transport; KCC2 cells, thallium flux FluoZin-2 fluorescence; B-score of Tl+ flux slope (higher = more flux/activation; lower = inhibition) at 10 µM; actives 2.2% (n = 190,000); Q9H2X9;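 active = thallium flux slope and its plate-corrected score both differing from the plate sample mean at a set confidence after two filtering rounds, in either direction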;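 also: slope of fluorescence scaled to starting intensity during 10 to 20 s after thallium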
L major viab – Leishmania major promastigote growth inhibition. Leishmania major promastigotes, resazurin fluorescence viability. actives 9% (n = 200,000). AID 1063. inhibition, % at 10 µM; in the data active = inhibition above about 50%;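 also: promastigotes grown with compound for 44 hours at 28 °C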
Calpain2 inh – calpain II (pig) inhibition | purified calpain II, fluorogenic peptide substrate, 30 min | inhibition, % at 16 µM | actives 0.37% (n = 220,000) | AID 1236;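 active = inhibition above about 50%, limit read from the data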
WT yeast gro inh – growth inhibition of WT yeast, mitochondrial fusion screen; inhibition, % at 10 µM; mitochondrial fusion phenotypic screen, WT strain; actives 2.1% (n = 190,000); in the data active = inhibition above about 58%; tested in S. cerevisiae
The depositor's hits bear a star; · = not tested or not shown; ! = not confirmed by another sample. Rows were chosen to be rich in hits. Some 12% of all compounds tested hit in one or more screens of this group.

SMILES	ROMK primary	Cl transport mod	L major viab	Calpain2 inh	WT yeast gro inh
O=C(Nc1nc(-c2cc(F)ccc2F)cs1)c1ccccn1	1.3*	7.4*	9	15	7
CCOC(=O)C1=C(N)Oc2cc(O)ccc2C1c1ccc([N+](=O)[O-])cc1 (stereo not drawn)	0.062	0.067	13	-17	8
O=C(c1ccc(CN2CCOCC2)cc1)N1CCN(Cc2ccccc2)CC1	0.022	-0.83	76*	-44	15
CCOC(=O)c1cc2ccc3ccccc3c2s1	·	-0.47	0	23	60*
c1ccc(NC2=Nc3cccc4cccc2c34)cc1	-1.8	-0.76	49	20	26
S=C(NCCCN1CCOCC1)N1CCN(c2nc(-c3ccc(Cl)cc3)cs2)CC1	-0.42	0.79	76*	-147	89*
Cc1ccccc1NC(=O)CCN1CCN(C/C=C/c2ccccc2)CC1	-1.2	·	88*	-17	22
CC(CNC(=O)CCc1nnc(CCC2CCCCC2)o1)c1ccccc1 (stereo not drawn)	-2.3	-0.96	4	3	22
CC(C)Cn1c(=O)n(C)c(=O)c2[nH]cnc21	·	0.66	·	9	·
O=C(CNC(=O)c1ccc(F)cc1)N/N=C/c1ccc(O)c([N+](=O)[O-])c1	·	-0.0071	56*	19	-21
COCCN(C(=S)Nc1cccc(C)c1)C(C)c1cccs1 (stereo not drawn)	·	0.036	2	12	59*
O=C(O)CC/C(=C\c1cc([N+](=O)[O-])ccc1Cl)c1nc2ccccc2s1	·	-10*	-1	-25	-2
O=c1nc(/C=C/c2ccc(O)c(O)c2)oc2ccccc12	·	-0.42	·	-7	·
Cc1cc(NC(=S)NC(=O)c2ccccc2)ccc1-c1cc2ccccc2oc1=O	-0.23	1	35	19	-2
CCOc1ccc(NCc2nnc(SCc3ccc(Cl)cc3)n2-c2ccccc2)cc1	-0.67	-1.7	24	28	60*
COc1ccc(CNC(=S)N/N=C(\C)c2ccc(OC)cc2)cc1	·	2	·	0	·
O=C(Cn1ncc2c(=O)oc3ccccc3c21)N1CCc2ccccc2C1	·	-1.1	-1	12	9
CN(C)c1ccc(C(=O)Nc2nc3c(s2)CCCC3)cc1	·	-0.76	98*	1	22
N#C/C(=C\c1cc([N+](=O)[O-])ccc1Cl)C(N)=O	-0.62	0.3	-9	-10	-22
FC(F)(F)c1cccc(NC(=S)NC2CCCC2)c1	·	-1.7	74*	21	49
CNC(=S)N1CCN(c2ccc(OC)cc2)CC1	·	1	-6	17	-6
O=C(Nc1ccc(N2CCOCC2)c(Cl)c1)c1ccc([N+](=O)[O-])o1	-0.37	0.64	100*	-21	19
O=C(CN1CCN(c2ccccc2)CC1)Nc1cccc([N+](=O)[O-])c1	-0.79	-1.3	-8	-1	0
COc1ccccc1NS(=O)(=O)c1ccc(Cl)c(NC(=S)NC(=O)C2CCCC2)c1	-0.68	0.14	27	-15	48
CCN(CC)CCN(Cc1cc2cc(C)ccc2[nH]c1=O)C(=S)NCc1ccco1	·	-0.036	61*	-7	-6
SMILES	ROMK primary	Cl transport mod	L major viab	Calpain2 inh	WT yeast gro inh
Fc1ccc(Cn2nnnc2C(c2ccc(Cl)cc2)N2CCSCC2)cc1 (stereo not drawn)	·	-0.26	99*	3	44
COc1ccccc1/C=N/NC(=O)CN(C1=NS(=O)(=O)c2ccccc21)c1ccccc1	-0.03	0.37	45	-77	-1
Cc1ccccc1-n1c(SCC(=O)N/N=C/C=C/c2ccccc2[N+](=O)[O-])nc2ccccc2c1=O	·	-1.9	60*	-101	6
CCOCCN(C(=O)c1ccccc1Cl)c1cccc(C)c1C	·	-1.6	·	-7	·
Cn1nnnc1SCC(=O)c1ccc(Br)s1	·	1.3	-2	8	12
O=C(CN1CCCN(S(=O)(=O)c2ccc(Br)cc2)CC1)Nc1ccc2cn[nH]c2c1	·	0.02	22	·	·
CCCC(C)C(=O)Nc1nc(C)c(-c2csc(Nc3cc(Cl)ccc3C)n2)s1 (stereo not drawn)	0.55	-0.4	91*	-61	-3
COC(=O)c1sccc1NC(=S)N1CCN(c2cccc(C)c2C)CC1	0.43	-0.003	0	-5	74*
O=C(Cc1ccc(Cl)c(Cl)c1)Nc1cccc(S(=O)(=O)N2CCOCC2)c1	-0.49	0.0014	55*	14	9
Cc1ncc([N+](=O)[O-])n1CC(=O)Nc1ccc2c(c1)OCO2	0.33	1.2	1	11	6
O=C(Nc1ccccc1)C1CC2CCCC(C1)C2=O (stereo not drawn)	·	0.99	-4	-9	-8
O=C(Nc1ccc(S(=O)(=O)N2CCCCC2)cc1)C1CCCN(C(=O)c2ccc(Cl)cc2)C1 (stereo not drawn)	-1.3	-0.37	56*	-27	16
CC(C)=NOc1cc(NC(=O)CCl)cc([N+](=O)[O-])c1	-1.5	-0.77	99*	11	13
CC(CN1CCN(C)CC1)OC(=O)c1cccc(Cl)c1 (stereo not drawn)	·	0.12	·	-7	·
CC(=O)c1c(N2CCN(Cc3ccccc3)CC2)nc(=S)n(-c2ccccc2)c1C	-0.072	-0.6	-8	3	17
Nc1nc(NCCCN2CCOCC2)nc(Nc2ccc(Cl)cc2)c1[N+](=O)[O-]	-0.43	-0.0025	·	-6	·
Fc1ccccc1CSc1nc2ccccc2[nH]1	-1.9	-0.53	91*	-26	38
Cc1nnc(NC(=O)CSc2ncnc3c2cnn3-c2ccccc2C)s1	·	-1.9	-5	0	33
CN1CCN(C(=O)c2cnn3c(C(F)(F)F)cc(-c4ccc5c(c4)OCO5)nc23)CC1	-0.33	-0.5	84*	2	98*
O=c1c2ccccc2n2c(-c3ccc(F)cc3)nnc2n1Cc1ccccc1	·	-0.17	56*	-7	-13
Cc1cc(Cl)ccc1C(=O)C1CCCN(C(=O)c2snnc2C)C1 (stereo not drawn)	0.6	·	-1	-13	18
OCCN1CCN(CC(O)COc2ccc(-c3ccccc3)cc2)CC1 (stereo not drawn)	-0.92	0.46	96*	15	40
COc1ccc(OC)c(NC(=O)CC2C(=O)NCCN2C(=O)Nc2cccc(Cl)c2)c1 (stereo not drawn)	-1.4	·	4	-6	4
COc1ccccc1-n1c(-c2ccccc2)c[n+]2c1CCc1ccccc1-2	-0.15	0.53	101*	2	63*!
Brc1cccc(CNc2nc3ccccc3n2CCN2CCCCC2)c1	·	-1.3	·	13	·
C=CC[N+]1(CC(=O)NCc2ccc(NC(C)=O)cc2)CCOCC1	·	·	·	-18	·
Cc1cc(-c2nn(-c3ccccc3F)cc2CN2CCN(c3ccccn3)CC2)c(C)s1	1.2	·	38	8	66*
Cc1onc(-c2ccccc2Cl)c1C(=O)Nc1ncn[nH]1	0.54	-0.27	0	14	10
Cn1cc(/C=N/Nc2ccccc2)c2ccccc21	-0.91	0.2	63*	-8	-3
